From article PMC6212790, “How bacterial xenogeneic silencer rok distinguishes foreign from self DNA in its resident genome” come the findings set out here.

The full ranking holds about 33,000 sequences; the median of “e-score” is about -0.037, and the highest 2% start at about 0.34. The full list was thinned out, with the highest values kept by preference.

The assay has as its target T1, GST-Rok (full length) (Bacillus subtilis subsp. subtilis str. …, UniProt O34857 1-191).
T1 sequence: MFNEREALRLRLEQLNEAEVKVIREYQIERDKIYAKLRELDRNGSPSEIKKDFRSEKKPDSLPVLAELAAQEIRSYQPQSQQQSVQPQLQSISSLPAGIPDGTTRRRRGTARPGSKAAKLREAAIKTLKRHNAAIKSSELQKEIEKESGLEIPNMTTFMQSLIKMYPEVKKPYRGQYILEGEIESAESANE
In words: protein binding microarray; Rok is a gene silencer of Bacillus subtilis; high values mean tight binding. Conditions: protein: recombinant; tags: GST (pTH5325, pDEST15-Magic modified); dsDNA, one strand shown. The method, boiled down:
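Every oligonucleotide joins a 25-mer constant primer to a 35-mer variable part drawn from a de Bruijn sequence of order 10, so each non-palindromic 8-mer appears at least 32 times and each palindromic 8-mer 16 times. The preference for every 8-mer is reported as a unitless, rank-based enrichment score (E-score). This score spans 0.5 for the most favored 8-mer to −0.5 for the most disfavored.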
Take ACTATATA: the binding signal worked out at 0.453 E-score.

Take TACTAAAA: the binding signal came out at 0.434 E-score.

On to CATAGTAG, for which the binding signal stood at 0.0836 E-score. As to AGTGGAGG, the binding signal is -0.0535 E-score. Then AGTATATC, with 0.221 E-score.

Consider ATAGCTAG, for which the binding signal was 0.273 E-score. With AAGATGAC, the binding signal amounted to 0.0776 E-score. Then AAACCTAA, with 0.124 E-score; and TGCAGTAA, with 0.194 E-score.

As for CCTACCTC, the binding signal is 0.0499 E-score. Then ATAGATTC, with 0.374 E-score; and GGTAACTA, with 0.305 E-score. Then ACCGGACT, with -0.00817 E-score; and GACTACAA, with 0.12 E-score; and ACAGAACC, with -0.171 E-score. Then GATCTATA, with 0.307 E-score.

Turning to CACTACGA, the binding signal amounted to 0.174 E-score. To GATAGACA belongs -0.0476 E-score; to AGTAATAT, 0.402 E-score; to GAAATACC, 0.175 E-score.

Turning to TAATACGA, the binding signal is 0.377 E-score. AGATTCAA: the binding signal was determined as 0.0974 E-score. As to AATAATGG, the binding signal came to 0.103 E-score. Then AATCTACG, with 0.311 E-score; and CCAGATAG, with 0.188 E-score; and AGAATATA, with 0.296 E-score. Then TAGGCTAA, with -0.112 E-score; and ATGTATAC, with 0.347 E-score.

Regarding ATATCTAA, the binding signal amounted to 0.371 E-score. To CGAGTAAC belongs 0.156 E-score; to AAAATAAT, 0.246 E-score. To CGCGTCCA belongs -0.16 E-score.

ACATCTAG: the binding signal came to 0.325 E-score.

CTTTACGA: the binding signal is 0.0116 E-score. Consider AGTAGAAA, for which the binding signal is 0.42 E-score. Turning to AAATACGA, the binding signal was 0.118 E-score. Then ATATGGAG, with 0.202 E-score. ATTAGTTG: the binding signal is 0.334 E-score. CATACATC: the binding signal is 0.158 E-score. To AAGATTCC belongs -0.109 E-score; to AAAAACTA, 0.417 E-score.

Take CAGTAGAG: the binding signal is 0.142 E-score.

Consider ATGTTGTA, for which the binding signal was 0.223 E-score. As for CATACTAG, the binding signal turned out to be 0.312 E-score. Then GATCTACC, with 0.382 E-score; and AGATATCG, with 0.218 E-score. Turning to TACCAGCA, the binding signal amounted to 0.135 E-score.

Take AGTATACA: the binding signal is 0.271 E-score. Turning to AGCATGTC, the binding signal was 0.0983 E-score. Then CTAGCGAC, with -0.128 E-score; and AATAGTTA, with 0.372 E-score. Then TACTCTGA, with -0.0307 E-score. For AACTATAG, the binding signal is 0.331 E-score.

With ATCTAGTA, the binding signal was found to be 0.408 E-score. For CAAACTTA, the binding signal was 0.162 E-score. Then CGATATTA, with 0.213 E-score; and GCCGTTAA, with -0.0418 E-score. As to AACGCCCT, the binding signal turned out to be -0.11 E-score. Then AAACTACT, with 0.484 E-score. Turning to AAGTAGAC, the binding signal was 0.00429 E-score. Then CTACAACC, with 0.119 E-score; and CAGAAGCG, with -0.142 E-score; and ATACTAAG, with 0.175 E-score. GAGTAGTA: the binding signal worked out at 0.311 E-score. To TAGTTTGA belongs 0.347 E-score. Then AGCCGTGC, with -0.157 E-score; and AATTATAA, with 0.361 E-score; and GTTTAGTA, with 0.272 E-score. Then ATACTAAA, with 0.391 E-score; and AACTATTC, with 0.315 E-score; and CATTACCG, with 0.00887 E-score.

For the sequence CAAATCTG, the binding signal amounted to -0.00951 E-score. To AATAACTA belongs 0.341 E-score; to CTCATCCA, 0.013 E-score; to ATATTAAG, 0.275 E-score. To CGTACTAA belongs 0.217 E-score; to AAGTATAC, 0.251 E-score; to CTAGCGTC, -0.0555 E-score. With CGTTGAAG, the binding signal was 0.0718 E-score. To ATAGTAGA belongs 0.346 E-score; to ATAATACG, 0.349 E-score. To ACTATTAG belongs 0.244 E-score. Regarding CTTGCGGC, the binding signal was -0.19 E-score.

Turning to GCTTTCTA, the binding signal was 0.224 E-score. Then CAAAAAAC, with 0.0394 E-score.

In the case of ACATAGTC, the binding signal is 0.114 E-score. Then ATCTAGTC, with 0.297 E-score; and AATATTGA, with 0.287 E-score.

ATATAAAA: the binding signal turned out to be 0.288 E-score.

As to AAATCTCG, the binding signal was found to be 0.144 E-score. Then CTATTATA, with 0.366 E-score; and AATATAAT, with 0.228 E-score; and AAACTACG, with 0.377 E-score. Consider CGAGTTAA, for which the binding signal stood at 0.153 E-score. Then AGTATTAC, with 0.26 E-score; and TAGTTATA, with 0.382 E-score; and ATACTACC, with 0.36 E-score. Take AATCTCCG: the binding signal turned out to be 0.0469 E-score. Then CGTTCCTC, with -0.0344 E-score; and CCGATTTC, with -0.187 E-score; and AATGTATA, with 0.388 E-score. Then AACGACGA, with 0.183 E-score. Consider TAAATCTA, for which the binding signal stood at 0.308 E-score. Then ATCTATCA, with 0.409 E-score; and TATCTACA, with 0.348 E-score. Then ACGGTCTG, with -0.0535 E-score; and GCCTACTA, with 0.0988 E-score; and TGGCCGAA, with -0.123 E-score.

For TAATAATA, the binding signal came to 0.395 E-score.

For the sequence CCAAACTA, the binding signal is 0.364 E-score. To AGAGCTAG belongs -0.0248 E-score. To CTGATAAG belongs 0.0753 E-score; to AATGTATG, 0.272 E-score; to ATTCACGA, -0.0154 E-score. To TCTACTCA belongs 0.206 E-score; to GACGTATA, 0.212 E-score; to CATATGGA, -0.0847 E-score. Take CCGAACTC: the binding signal was 0.0171 E-score. Regarding CAAGTAGA, the binding signal was found to be 0.286 E-score.

On to ACCAGTGC, for which the binding signal is -0.175 E-score. With AGATAGCG, the binding signal is 0.22 E-score. To GCAAACCA belongs -0.161 E-score. Regarding GACTACGA, the binding signal is 0.079 E-score.

In the case of TCTAACAA, the binding signal turned out to be 0.0589 E-score. As for GAGTTGAA, the binding signal turned out to be 0.00685 E-score. Then AGGTAATC, with -0.0361 E-score; and TATATACA, with 0.409 E-score.

Turning to ATTGGTAC, the binding signal was 0.289 E-score. As to AAGCCTCT, the binding signal was determined as -0.124 E-score. Turning to GATTTTAC, the binding signal came to 0.18 E-score. With CAAACGAA, the binding signal is 0.108 E-score. To ATGAAGTC belongs -0.0225 E-score; to AATGACCG, -0.0639 E-score; to ACTTTTAC, 0.224 E-score. To AAGTACTA belongs 0.389 E-score; to GCGCGGTA, 0.073 E-score. With ACGCGAAA, the binding signal is -0.0244 E-score.

On to CGTAATAG, for which the binding signal is 0.318 E-score. Then AGTAGATC, with 0.324 E-score; and ACTAAATC, with 0.343 E-score; and GAACTAGC, with 0.176 E-score. Then AGGTGAGC, with -0.0616 E-score; and CAGAGTTA, with -0.0506 E-score. To ATACTAAT belongs 0.378 E-score; to CAGCGTGA, -0.12 E-score.

Consider AAGTAGTA, for which the binding signal is 0.332 E-score.

ATAATTAA: the binding signal is 0.29 E-score. With GGAATCAA, the binding signal is 0.103 E-score. Then ACACTACT, with 0.236 E-score; and AGATACCG, with 0.12 E-score; and ATACTTTA, with 0.239 E-score. On to CAATAGTA, for which the binding signal was determined as 0.341 E-score. Then AGTAATAG, with 0.365 E-score. Then AGTAGTGC, with 0.0725 E-score. Then AAATTACT, with 0.386 E-score. Turning to ATGTGCTA, the binding signal came to 0.222 E-score. Then ATTACGTA, with 0.38 E-score; and AAACTATA, with 0.396 E-score; and AACGTTAC, with -0.0148 E-score. To ATAGTTAG belongs 0.319 E-score; to GAAAACTC, -0.114 E-score. To TCAACGAA belongs 0.0593 E-score; to ACTCCTAT, 0.122 E-score.

For the sequence ATTTTATG, the binding signal is 0.251 E-score. For ATTTAGGC, the binding signal amounted to -0.0308 E-score. Turning to ACTAGTCA, the binding signal was 0.352 E-score. Then CACTAAGC, with -0.0899 E-score; and ATATTTAG, with 0.287 E-score; and GACAACTA, with 0.333 E-score. Then GTACGGCA, with -0.048 E-score; and ACATAAGT, with 0.127 E-score. Then ACCAACAA, with -0.105 E-score; and ACGCAGAG, with -0.119 E-score. On to ATTGGTGA, for which the binding signal was 0.0777 E-score. To CCCATGTA belongs 0.12 E-score; to TGTACTAA, 0.0689 E-score.
